# ± gives the standard deviation of the averaged measurements.
# What was measured:
# Conditions in all cases: concentration: 10 µM; 24 h
# HCC1569 [1] = test: cell number relative to DMSO (% of DMSO); higher = more cells (less growth inhibition / toxicity)
# Outline: (§1)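 HCC1569 and TDF cells were seeded at 800 per well in 384-well plates in RPMI with 10% FBS and treated with compounds at 10 µM for 24 h at 37 °C, in triplicate. After fixation in 3.7% formaldehyde, cells were stained with a rabbit anti-H1.0 antibody, an AlexaFluor 647 secondary and DAPI, and six fields per well were imaged at ×10. H1.0 nuclear intensity or cell number is given as percent of the plate control, using the median of replicates, with HCC1569 values smoothed for positional effects.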
# TDF [2] = test: as above
# Outline: as §1
# TDF [3] = test: H1.0 immunofluorescence intensity relative to DMSO (% of DMSO); higher = stronger H1.0 induction, active = 120 or more
# Outline: as §1
# HCC1569 [4] = test: H1.0 immunofluorescence intensity relative to DMSO (% of DMSO); higher = stronger H1.0 induction, active = 140 or more
# Outline: as §1
# 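For H1.0 immunofluorescence intensity relative to DMSO in this document: TDF is a line of transformed human dermal fibroblasts of mesenchymal origin.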
# 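For cell number relative to DMSO in this document: TDF denotes transformed human dermal fibroblasts of mesenchymal origin.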
Compound,cell number (HCC1569 [1]),cell number (TDF [2]),H1.0 immunofluorescence intensity (TDF [3]),H1.0 immunofluorescence intensity (HCC1569 [4])
"CCCCCC=CCC1OC1CC=CCC=CCCCC(=O)O (stereo not drawn) [11,12-Epoxyeicosatrienoic acid]",104,110,93.8 (inactive),97.7 (inactive)
Br.C=CCN1CCc2c(cc(O)c(O)c2Br)C(c2ccccc2)C1 (stereo not drawn) [R(+)-6-Bromo-APB hydrobromide],89.1,87.2,89.7 (inactive),99.2 (inactive)
COc1cc(NC(C)CCCN)c2ncccc2c1 (stereo not drawn) [Primaquine],102,104,96.2 (inactive),113 (inactive)
O=c1c(-c2ccc(O)cc2)coc2cc(O)cc(O)c12 [Genistein],97.9 ± 4.4,99 ± 4.5,92.8 (inactive),97.6 (inactive)
C[n+]1cccc(C(=O)O)c1.[Cl-],99.8,94,101 (inactive),92.9 (inactive)
COC(=O)C1=C(C)NC(C)=C(C(=O)OCCN2CCN(C(c3ccccc3)c3ccccc3)CC2)C1c1cccc([N+](=O)[O-])c1 (stereo not drawn) [Manidipine],106,109,90.4 (inactive),111 (inactive)
Nc1[nH]nc2nc3ccccc3nc12 [Cdk1/5 Inhibitor],99.6,95.2,104 (inactive),113 (inactive)
CC12C=CC(=O)C=C1CCC1C2C(=O)CC2(C)C1CCC2(O)C(=O)CO (stereo not drawn) [Prednisone],101,106,86.2 (inactive),122 (inactive)
COC(=O)C(c1ccccc1Cl)N1CCc2sccc2C1 (stereo not drawn) [Clopidogrel],99.8,79.7,97.3 (inactive),107 (inactive)
COc1ccc2cc(C(C)C(=O)O)ccc2c1 (stereo not drawn) [Naproxen],99.9,83.8,98.1 (inactive),109 (inactive)
CCCCCCCCCCCCCCC(O)C(O)C(CO)NC(C)=O (stereo not drawn) [C2 Phytoceramide],79.1,86.5,110 (inactive),101 (inactive)
CCCCCC=CCC1OC1C(O)C=CCC=CCCCC(=O)O (stereo not drawn) [Hepoxilin B3],102,95,95.2 (inactive),93.1 (inactive)
CN1CCN(C2=Nc3ccccc3Oc3ccc(Cl)cc32)CC1.O=C(O)CCC(=O)O [Loxapine succinate],101,94.3,95.8 (inactive),110 (inactive)
O=C(O)CCCC=CCC1C(O)CC(O)C1C=CC(O)COc1cccc(C(F)(F)F)c1 (stereo not drawn) [Fluprostenol],100,96,92.2 (inactive),97.4 (inactive)
O=C1OC(C(O)CO)C(O)=C1O (stereo not drawn) [Ascorbic acid],100,103,94 (inactive),95.2 (inactive)
Cc1nc2ccccn2c(=O)c1CCN1CCC(C(=O)c2ccc(F)cc2)CC1 [Pirenperone],99.5,100,96.5 (inactive),103 (inactive)
COc1cc2c(cc1OC)-c1cc(=Nc3c(C)cc(C)cc3C)n(C)c(=O)n1CC2.Cl [Trequinsin hydrochloride],96.4,111,85 (inactive),101 (inactive)
COCCOC(=O)C1=C(C)NC(C)=C(C(=O)OC(C)C)C1c1cccc([N+](=O)[O-])c1 (stereo not drawn) [Nimodipine],100 ± 2.9,106 ± 3.4,91.6 (inactive),104 (inactive)
"COc1cc(C=Cc2ccccc2)oc(=O)c1 [5,6-Dehydrokawain]",104,97.5,99 (inactive),92.6 (inactive)
CC(=O)c1ccc(S(=O)(=O)NC(=O)NC2CCCCC2)cc1 [Acetohexamide],105,107,102 (inactive),109 (inactive)
C[N+](C)(C)CCOC(=O)CCC(=O)OCC[N+](C)(C)C.O.O.[Cl-].[Cl-],103,104,92.5 (inactive),102 (inactive)
CC1(C)SC2C(NC(=O)C(N)c3ccccc3)C(=O)N2C1C(=O)O (stereo not drawn) [Ampicillin],103,109,90 (inactive),108 (inactive)
CC(N)=NCc1cccc(CN)c1.Cl.Cl [1400W dihydrochloride],101,119,90.6 (inactive),109 (inactive)
CC(NC(=O)C(C#N)=Cc1ccc(O)c(O)c1)c1ccccc1 (stereo not drawn) [Tyrphostin AG 835],87.3,87.3,75 (inactive),114 (inactive)
O=C1CCN(c2ccccc2)N1 [Phenidone],106,97.6,92.2 (inactive),98.8 (inactive)
CC(=O)C1CCC2C3CCC4=CC(=O)CCC4(C)C3CCC12C (stereo not drawn) [Progesterone],101.3 ± 0.57,99.1 ± 7.3,95.9 (inactive),102 (inactive)

Compound,cell number (HCC1569 [1]),cell number (TDF [2]),H1.0 immunofluorescence intensity (TDF [3]),H1.0 immunofluorescence intensity (HCC1569 [4])
CC1c2cccc(O)c2C(O)=C2C(=O)C3(O)C(O)=C(C(N)=O)C(=O)C(N(C)C)C3C(O)C21 (stereo not drawn) [Doxycycline],101,93.9,108 (inactive),115 (inactive)
CN(CCOc1ccc(CC(Nc2ccccc2C(=O)c2ccccc2)C(=O)O)cc1)c1ccccn1 (stereo not drawn),102,104,92.6 (inactive),88.2 (inactive)
C=C1C(=CC=C2CCCC3(C)C2CCC3C(C)C=CC(O)C2CC2)CC(O)CC1O (stereo not drawn) [Calcipotriene],97.8,109,91.9 (inactive),115 (inactive)
O=C1OC(=O)C2C3CCC(O3)C12 (stereo not drawn) [Norcantharidin],96,92.3,105 (inactive),103 (inactive)
COCCCOc1ccnc(CS(=O)c2nc3ccccc3[n-]2)c1C.[Na+] (stereo not drawn),101,90.9,103 (inactive),106 (inactive)
CN(C)C(=O)COC(=O)Cc1ccc(OC(=O)c2ccc(N=C(N)N)cc2)cc1.CS(=O)(=O)O,99.4,115,91.2 (inactive),98.5 (inactive)
CC(C)=CCCC(C)=CCCC(C)=CCSCC(=O)O [Farnesylthoiacetic acid],100,101,97.7 (inactive),96.1 (inactive)
Cc1ccc(NC2=CC(=O)c3sc(C)nc3C2=O)cc1 [Cdk4 Inhibitor III],26.6,12,132 (active),105 (inactive)
CC1CCC2C(C)(CO)C(O)CCC2(C)C12CCC(CO)(CCO)O2 (stereo not drawn) [Lagochiline],98.2,99.8,97 (inactive),100 (inactive)
CCCCCCCCCCCCCCCC(=O)NCCO [Palmitylethanolamide],99.8,104,96.8 (inactive),95.5 (inactive)
Cl.O=C(O)C1CCCN(CCC=C(c2ccccc2)c2ccccc2)C1 (stereo not drawn),97.9,92.7,98.1 (inactive),98.1 (inactive)
CN1CCCCC1CCN1c2ccccc2Sc2ccc(S(C)=O)cc21.O=S(=O)(O)c1ccccc1 (stereo not drawn) [Mesoridazine besylate],103,111,92.4 (inactive),109 (inactive)
CC(C)NCC(O)c1ccc2ccccc2c1.Cl (stereo not drawn) [Pronethalol.HCl],101,107,86.6 (inactive),102 (inactive)
CCCCCC(O)C=CC1C(O)CC(O)C1CC(=O)CCCCC(=O)O (stereo not drawn) [6-Keto-prostaglandin F1a],101,91.3,102 (inactive),108 (inactive)
O=C(O)CCCC=CCC1C(O)CC(O)C1C=CC(O)COc1cccc(Cl)c1.[Na] (stereo not drawn),99.8,98.7,96.8 (inactive),92.6 (inactive)
COc1cc(C(=O)NS(=O)(=O)c2ccccc2C)ccc1Cc1cn(C)c2ccc(NC(=O)OC3CCCC3)cc12 [Zafirlukast],101,110,90.1 (inactive),105 (inactive)
O=C(Nc1nc2ccc(NC(=O)C34CC5CC(CC(C5)C3)C4)cc2s1)c1ccccc1,45,20.4,170 (active),146 (active)
CS(=O)(=O)c1ccc(C2=C(c3ccccc3)C(=O)OC2)cc1 [Rofecoxib],98.3,88.9,98.4 (inactive),111 (inactive)
CC[C@@]1(O)C(=O)OCc2c1cc1n(c2=O)Cc2cc3c(CN(C)C)c(O)ccc3nc2-1,61.3,26.3,129 (active),142 (active)
CN(C)c1ccc(O)c2c1CC1CC3C(N(C)C)C(=O)C(C(N)=O)=C(O)C3(O)C(=O)C1=C2O.Cl (stereo not drawn) [Minocycline hydrochloride],99,109,99.7 (inactive),100 (inactive)
"O=C1NC(=O)C(c2ccccc2)(c2ccccc2)N1 [5,5-Diphenylhydantoin]",99.8,108,89.2 (inactive),100 (inactive)
COc1c2occc2cc2ccc(=O)oc12 [Xanthotoxin],101,104,106 (inactive),103 (inactive)
Cl.c1ccc(-n2c(C3=NCCN3)cc3ccccc32)cc1,98.8,92.4,105 (inactive),101 (inactive)
O=C1CN(/N=C/c2ccc(-c3ccc([N+](=O)[O-])cc3)o2)C([O-])=N1.[Na+],93.8,104,97.3 (inactive),111 (inactive)
COC(=O)c1c(-c2cc(OC)c(OC)c(OC)c2)c2ccnc(OCc3ncccn3)c2c(=O)n1Cc1ccnc(C)c1.Cl,100,110,94.3 (inactive),95.2 (inactive)
C=CC(C)(O)CCC1C(C)(O)CCC2C(C)(C)CCCC21C (stereo not drawn) [Sclareol],105,90.1,105 (inactive),94.7 (inactive)
